# Results published in PubChem BioAssay (EPA / NIEHS).
# Records with an inconclusive call do not appear. Active and inactive are the calls of the source. How the source made its calls, unless noted: active means hit-call score of the fitted dose curve at least 0.9, where 1 is the maximum; inactive means score below 0.9.
# Assays:
# [1] = ATG_NFI_CIS: Attagene CIS-FACTORIAL HepG2 Assay for human Nuclear Factor I (NFI) (AID 2282989); conditions: HepG2 cis-regulatory reporter, NFI response element transcription; actives raise or lower the signal
# Procedure, shortened: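 Transient MRTU transfection of HepG2 → 24 h chemical dosing → total RNA, oligo(dT) RT → PCR, 6-FAM primer extension, HpaI cut → capillary electrophoresis. Endpoint fitted bidirectionally relative to DMSO.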
# [2] = molecular target: Myc proto-oncogene protein (Homo sapiens) (UniProt P01106); experiment: ATG_Myc_CIS: Attagene CIS-FACTORIAL HepG2 Assay for human Myelocytomatosis (Myc) Proto-Oncogene Transcription Factor (AID 2282990); conditions: HepG2, Attagene cis-reporter transcription factor activity; actives raise or lower the signal
# Procedure, shortened: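 Transiently transfected HepG2 cells bearing cis-promoter reporter units for endogenous transcription factors; 24 h exposure. Reporter mRNA measured by RT-PCR, 6-FAM primer extension, HpaI cut and capillary electrophoresis; bidirectional fit relative to DMSO.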
# [3] = ATG_NF_kB_CIS: Attagene CIS-FACTORIAL HepG2 Assay for human Nuclear Factor Kappa B (NF-kB) (AID 2282991); conditions: HepG2 Attagene cis-factorial NF-kB reporter mRNA; actives raise or lower the signal
# Procedure, shortened: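 DMSO served as negative control and baseline for bidirectional curve fitting. Transiently transfected HepG2 cells were dosed for 24 h, then reporter transcripts were measured by RT-PCR with capillary electrophoresis detection.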
# [4] = ATG_Oct_MLP_CIS: Attagene CIS-FACTORIAL HepG2 Assay for human Octamer-Binding Transcription Factor (Oct) (AID 2282993); conditions: HepG2 Attagene cis-factorial Oct reporter, mRNA; actives raise or lower the signal
# Procedure, shortened: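 Transient MRTU transfection of HepG2 → 24 h compound treatment → RNA isolation, reverse transcription, PCR → 6-FAM primer extension, HpaI digest → capillary electrophoresis. Activity fitted both directions against DMSO.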
# [5] = molecular target: Peroxisome proliferator-activated receptor gamma (Homo sapiens) (UniProt P37231); experiment: ATG_PPARg_TRANS: Attagene TRANS-FACTORIAL HepG2 Assay for human Peroxisome Proliferator-activated Receptor-gamma (PPARg) (AID 2283007; active means hit-call score of the fitted dose curve at least 0.9, where 1 is the maximum)
# Procedure, shortened: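 Chimeric NR-Gal4 transactivation is measured in transiently transfected HepG2 cells by reporter mRNA induction at 24 h. Detection uses RT-PCR with fluorescent labelling and capillary electrophoresis; DMSO defines baseline.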
# [6] = molecular target: Nuclear receptor subfamily 1 group I member 2 (Homo sapiens) (UniProt O75469); experiment: ATG_PXR_TRANS: Attagene TRANS-FACTORIAL HepG2 Assay for human Pregnane X Receptor (PXR) (AID 2283008; active means hit-call score of the fitted dose curve at least 0.9, where 1 is the maximum)
# Procedure, shortened: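 Read-out is fluorescence of labelled reporter cDNA fragments separated by capillary electrophoresis after RT-PCR and HpaI digestion. Source: HepG2 cells carrying PXR-GAL4/UAS reporter constructs, treated 24 h; activity fitted upward relative to DMSO.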
# [7] = ATG_NRF2_ARE_CIS: Attagene CIS-FACTORIAL HepG2 Assay for human Nuclear Factor Erythroid 2 Related Factor 2 (NFR2) response to Antioxidant Response Elements (ARE) (AID 2282992); conditions: HepG2 Attagene ARE/NRF2 reporter, transcription factor activity; actives raise or lower the signal;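 on AC50: reporter mRNA level measured by RT-PCR and capillary electrophoresis fluorescence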
# Procedure, shortened: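 Transient MRTU transfection of HepG2; 24 h compound exposure; TriZol RNA, RT with oligo(dT), PCR, 6-FAM primer extension, HpaI cut, CE. Bidirectional fit vs DMSO.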
# [8] = molecular target: Cellular tumor antigen p53 (Homo sapiens) (UniProt P04637); experiment: ATG_p53_CIS: Attagene CIS-FACTORIAL HepG2 Assay for human p53 Transcription Factor (AID 2282994); conditions: HepG2 p53 cis-element reporter, Attagene mRNA; actives raise or lower the signal
# Procedure, shortened: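 HepG2, transient MRTU transfection (cis promoter elements, endogenous TFs); 24 h dosing; RNA isolation, RT-PCR, 6-FAM primer extension, HpaI digest, CE fluorescence; bidirectional fit vs DMSO.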
# [9] = molecular target: human Peroxisome Proliferator-activated Receptor alpha (PPARa), PPARA (gene 5465) (UniProt Q07869); experiment: ATG_PPARa_TRANS: Attagene TRANS-FACTORIAL HepG2 Assay for human Peroxisome Proliferator-activated Receptor alpha (PPARa) (AID 2283001; active means hit-call score of the fitted dose curve at least 0.9, where 1 is the maximum)
# Procedure, shortened: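 Measures transcriptional activity of an exogenous chimeric PPARa-Gal4 protein in transiently transfected HepG2 cells after 24 h dosing. Reporter mRNA quantified via RT-PCR and capillary electrophoresis; DMSO served as negative control.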
# [10] = molecular target: human Peroxisome Proliferator-activated Receptor delta (PPARd), PPARD (gene 5467) (UniProt Q03181); experiment: ATG_PPARd_TRANS: Attagene TRANS-FACTORIAL HepG2 Assay for human Peroxisome Proliferator-activated Receptor delta (PPARd) (AID 2283002; active means hit-call score of the fitted dose curve at least 0.9, where 1 is the maximum)
# Procedure, shortened: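 HepG2 cells transiently transfected with GAL4-UAS multiplexed reporter units driven by exogenous chimeric NR-GAL4 proteins; 24 h compound exposure. Reporter mRNA measured by RT-PCR, 6-FAM primer extension, HpaI digestion and capillary electrophoresis; gain of signal fitted relative to DMSO.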
# [11] = molecular target: human Retinoic Acid Receptor beta (RARb), RARB (gene 5915) (UniProt P10826); experiment: ATG_RARb_TRANS: Attagene TRANS-FACTORIAL HepG2 Assay for human Retinoic Acid Receptor beta (AID 2283004; active means hit-call score of the fitted dose curve at least 0.9, where 1 is the maximum)
# Procedure, shortened: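 Induction of reporter mRNA from a chimeric RARb-Gal4 construct was measured by RT-PCR, FAM labelling, HpaI digestion and capillary electrophoresis. Measurements followed 24 h compound treatment of transiently transfected human HepG2 liver cells, with DMSO as baseline.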
# [12] = molecular target: human Retinoic Acid Receptor gamma (RARg), RARG (gene 5916) (UniProt P13631); experiment: ATG_RARg_TRANS: Attagene TRANS-FACTORIAL HepG2 Assay for human Retinoic Acid Receptor gamma (RARg) (AID 2283009; active means hit-call score of the fitted dose curve at least 0.9, where 1 is the maximum)
# Procedure, shortened: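 HepG2 cells transiently transfected with multiplexed reporter units expressing chimeric RARg-GAL4 and GAL4-UAS-driven reporters; 24 h compound exposure. Reporter mRNA quantified by RT-PCR with fluorescent labelling and capillary electrophoresis; gain-of-signal fitted relative to DMSO baseline.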
# [13] = molecular target: human RAR-related Orphan Receptor beta (RORb), RORB (gene 6096) (UniProt Q92753); experiment: ATG_RORb_TRANS: Attagene TRANS-FACTORIAL HepG2 Assay for human RAR-related Orphan Receptor beta (RORb) (AID 2283010; active means hit-call score of the fitted dose curve at least 0.9, where 1 is the maximum)
# Procedure, shortened: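 HepG2 cells were transiently transfected with multiplexed GAL4-UAS reporter units expressing chimeric nuclear receptor–GAL4 proteins, then dosed for 24 h. Reporter mRNA was quantified by RT-PCR with fluorescent labelling and capillary electrophoresis; gain of signal was fitted relative to DMSO.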
# [14] = molecular target: Retinoic acid receptor alpha (Homo sapiens) (UniProt P10276); experiment: ATG_RARa_TRANS: Attagene TRANS-FACTORIAL HepG2 Assay for human Retinoic Acid Receptor alpha (RARa) (AID 2283005; active means hit-call score of the fitted dose curve at least 0.9, where 1 is the maximum)
# Procedure, shortened: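 HepG2 transiently transfected with multiplex GAL4-UAS reporter units including a human RARa–GAL4 chimera; 24 h compound exposure. Reporter mRNA quantified by RT-PCR, 6-FAM labeling and capillary electrophoresis; gain of signal versus DMSO.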
# human Peroxisome Proliferator-activated Receptor delta (PPARd), PPARD (gene 5467), sequence (Q03181 whole entry, looked up, the tested form may be a part): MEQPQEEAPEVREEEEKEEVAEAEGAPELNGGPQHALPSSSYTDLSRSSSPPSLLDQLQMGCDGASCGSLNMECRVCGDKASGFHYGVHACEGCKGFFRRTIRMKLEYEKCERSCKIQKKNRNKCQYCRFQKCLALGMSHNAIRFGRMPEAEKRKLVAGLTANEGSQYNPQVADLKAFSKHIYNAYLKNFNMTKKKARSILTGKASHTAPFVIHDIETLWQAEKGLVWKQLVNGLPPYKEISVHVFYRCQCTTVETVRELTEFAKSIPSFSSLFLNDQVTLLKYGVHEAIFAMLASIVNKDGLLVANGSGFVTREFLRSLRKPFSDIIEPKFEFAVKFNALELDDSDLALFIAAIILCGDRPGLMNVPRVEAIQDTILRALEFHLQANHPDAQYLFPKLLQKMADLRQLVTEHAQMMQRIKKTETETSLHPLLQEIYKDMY
# human Peroxisome Proliferator-activated Receptor alpha (PPARa), PPARA (gene 5465), sequence (Q07869 whole entry, looked up, the tested form may be a part): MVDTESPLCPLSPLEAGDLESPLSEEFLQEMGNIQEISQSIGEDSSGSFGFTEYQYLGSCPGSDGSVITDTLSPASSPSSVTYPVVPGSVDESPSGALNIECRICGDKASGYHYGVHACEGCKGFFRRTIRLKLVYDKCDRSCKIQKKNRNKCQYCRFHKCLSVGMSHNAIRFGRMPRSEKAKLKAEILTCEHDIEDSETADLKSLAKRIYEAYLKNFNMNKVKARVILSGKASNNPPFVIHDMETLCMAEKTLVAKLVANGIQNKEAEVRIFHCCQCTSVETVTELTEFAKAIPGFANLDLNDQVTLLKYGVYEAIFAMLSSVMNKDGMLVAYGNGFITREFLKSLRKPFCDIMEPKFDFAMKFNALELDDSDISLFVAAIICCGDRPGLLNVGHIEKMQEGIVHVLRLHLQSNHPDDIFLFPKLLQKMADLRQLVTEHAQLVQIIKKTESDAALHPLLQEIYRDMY
# Nuclear receptor subfamily 1 group I member 2 (Homo sapiens), sequence (O75469 whole entry, looked up, the tested form may be a part): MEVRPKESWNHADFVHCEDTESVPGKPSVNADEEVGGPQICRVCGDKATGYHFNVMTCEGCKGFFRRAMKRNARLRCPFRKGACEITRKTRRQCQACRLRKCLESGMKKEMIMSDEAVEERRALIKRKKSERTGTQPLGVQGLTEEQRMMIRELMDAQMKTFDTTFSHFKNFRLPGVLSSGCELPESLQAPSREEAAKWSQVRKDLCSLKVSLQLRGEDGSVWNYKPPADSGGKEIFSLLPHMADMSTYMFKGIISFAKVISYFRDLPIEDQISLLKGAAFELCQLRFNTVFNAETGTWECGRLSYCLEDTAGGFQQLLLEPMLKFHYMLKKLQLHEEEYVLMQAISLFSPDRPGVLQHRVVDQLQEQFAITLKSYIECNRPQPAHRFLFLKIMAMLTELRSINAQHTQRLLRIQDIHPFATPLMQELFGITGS
# Peroxisome proliferator-activated receptor gamma (Homo sapiens), sequence (P37231 whole entry, looked up, the tested form may be a part): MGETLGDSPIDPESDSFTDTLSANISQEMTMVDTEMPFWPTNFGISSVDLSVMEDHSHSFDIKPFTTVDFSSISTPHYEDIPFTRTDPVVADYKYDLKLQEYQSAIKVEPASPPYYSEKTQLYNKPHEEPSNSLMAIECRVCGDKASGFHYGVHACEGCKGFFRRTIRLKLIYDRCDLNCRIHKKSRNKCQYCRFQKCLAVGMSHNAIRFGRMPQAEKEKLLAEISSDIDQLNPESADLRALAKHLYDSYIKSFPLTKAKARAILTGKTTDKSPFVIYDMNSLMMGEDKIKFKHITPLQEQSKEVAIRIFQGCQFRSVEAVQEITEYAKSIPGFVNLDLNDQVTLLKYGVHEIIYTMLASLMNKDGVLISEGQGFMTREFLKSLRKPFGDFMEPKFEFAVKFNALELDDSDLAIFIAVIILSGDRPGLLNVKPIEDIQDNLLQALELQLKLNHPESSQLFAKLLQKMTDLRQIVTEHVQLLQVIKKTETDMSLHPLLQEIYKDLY
# human Retinoic Acid Receptor beta (RARb), RARB (gene 5915), sequence (P10826 whole entry, looked up, the tested form may be a part): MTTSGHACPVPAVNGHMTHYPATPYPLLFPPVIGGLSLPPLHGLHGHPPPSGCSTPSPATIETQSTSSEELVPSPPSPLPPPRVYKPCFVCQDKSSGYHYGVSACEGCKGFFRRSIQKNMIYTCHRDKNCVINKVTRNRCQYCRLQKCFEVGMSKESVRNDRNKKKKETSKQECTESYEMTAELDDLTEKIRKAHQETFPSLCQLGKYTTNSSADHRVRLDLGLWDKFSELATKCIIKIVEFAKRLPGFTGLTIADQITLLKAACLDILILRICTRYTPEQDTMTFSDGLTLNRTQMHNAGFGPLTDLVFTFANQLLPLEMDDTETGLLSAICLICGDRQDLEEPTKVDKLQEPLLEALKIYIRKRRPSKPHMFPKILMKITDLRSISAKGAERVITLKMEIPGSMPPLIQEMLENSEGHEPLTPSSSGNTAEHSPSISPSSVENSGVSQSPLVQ
# Cellular tumor antigen p53 (Homo sapiens), sequence (P04637 whole entry, looked up): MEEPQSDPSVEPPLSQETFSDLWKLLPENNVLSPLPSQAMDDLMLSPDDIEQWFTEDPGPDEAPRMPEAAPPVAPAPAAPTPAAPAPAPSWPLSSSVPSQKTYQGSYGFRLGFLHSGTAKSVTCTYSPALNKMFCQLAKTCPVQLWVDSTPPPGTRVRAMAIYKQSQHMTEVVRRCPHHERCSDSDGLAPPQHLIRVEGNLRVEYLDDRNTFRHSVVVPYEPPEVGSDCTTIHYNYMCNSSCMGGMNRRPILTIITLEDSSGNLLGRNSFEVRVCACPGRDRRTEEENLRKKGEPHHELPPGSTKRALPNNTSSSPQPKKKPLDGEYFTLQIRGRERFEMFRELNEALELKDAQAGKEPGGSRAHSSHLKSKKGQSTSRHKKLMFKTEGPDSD
# Myc proto-oncogene protein (Homo sapiens), sequence (P01106 whole entry, looked up): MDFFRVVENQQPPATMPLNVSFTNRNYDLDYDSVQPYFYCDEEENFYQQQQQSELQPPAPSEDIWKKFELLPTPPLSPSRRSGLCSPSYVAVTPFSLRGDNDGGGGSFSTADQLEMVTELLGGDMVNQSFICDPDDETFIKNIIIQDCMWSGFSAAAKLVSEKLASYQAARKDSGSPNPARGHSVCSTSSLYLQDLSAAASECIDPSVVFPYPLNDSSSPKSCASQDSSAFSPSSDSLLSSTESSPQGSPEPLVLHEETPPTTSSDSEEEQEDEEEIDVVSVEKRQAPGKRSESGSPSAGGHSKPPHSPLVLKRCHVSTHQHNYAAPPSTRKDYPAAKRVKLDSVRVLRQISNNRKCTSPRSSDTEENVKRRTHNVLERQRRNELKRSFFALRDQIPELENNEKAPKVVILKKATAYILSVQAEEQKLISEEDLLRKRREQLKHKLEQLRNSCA
# human Retinoic Acid Receptor gamma (RARg), RARG (gene 5916), sequence (P13631 whole entry, looked up, the tested form may be a part): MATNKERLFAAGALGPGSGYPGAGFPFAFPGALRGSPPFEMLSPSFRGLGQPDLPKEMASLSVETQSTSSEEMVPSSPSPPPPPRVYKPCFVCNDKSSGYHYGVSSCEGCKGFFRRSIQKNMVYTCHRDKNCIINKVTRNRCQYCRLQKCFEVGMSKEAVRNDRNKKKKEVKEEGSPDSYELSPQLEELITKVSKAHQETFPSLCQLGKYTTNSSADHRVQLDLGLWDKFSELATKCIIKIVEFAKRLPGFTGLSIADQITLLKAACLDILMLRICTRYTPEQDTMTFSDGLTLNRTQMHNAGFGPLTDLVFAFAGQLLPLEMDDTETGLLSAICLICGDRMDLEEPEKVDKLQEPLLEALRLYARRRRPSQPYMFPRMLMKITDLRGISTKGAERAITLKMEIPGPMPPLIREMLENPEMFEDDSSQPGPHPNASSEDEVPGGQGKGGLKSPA
# human RAR-related Orphan Receptor beta (RORb), RORB (gene 6096), sequence (Q92753 whole entry, looked up, the tested form may be a part): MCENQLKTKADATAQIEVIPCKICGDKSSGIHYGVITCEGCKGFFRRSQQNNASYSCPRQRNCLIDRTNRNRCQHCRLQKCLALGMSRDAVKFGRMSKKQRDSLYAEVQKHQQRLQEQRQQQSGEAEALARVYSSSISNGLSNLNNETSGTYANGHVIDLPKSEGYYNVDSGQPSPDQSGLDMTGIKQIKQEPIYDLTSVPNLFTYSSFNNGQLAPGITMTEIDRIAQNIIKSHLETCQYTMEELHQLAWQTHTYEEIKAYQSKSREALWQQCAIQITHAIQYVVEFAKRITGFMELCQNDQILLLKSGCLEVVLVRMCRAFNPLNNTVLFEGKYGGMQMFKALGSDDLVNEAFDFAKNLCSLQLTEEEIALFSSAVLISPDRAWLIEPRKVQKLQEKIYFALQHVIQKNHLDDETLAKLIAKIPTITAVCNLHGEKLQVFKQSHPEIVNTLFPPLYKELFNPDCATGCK
# Retinoic acid receptor alpha (Homo sapiens), sequence (P10276 whole entry, looked up, the tested form may be a part): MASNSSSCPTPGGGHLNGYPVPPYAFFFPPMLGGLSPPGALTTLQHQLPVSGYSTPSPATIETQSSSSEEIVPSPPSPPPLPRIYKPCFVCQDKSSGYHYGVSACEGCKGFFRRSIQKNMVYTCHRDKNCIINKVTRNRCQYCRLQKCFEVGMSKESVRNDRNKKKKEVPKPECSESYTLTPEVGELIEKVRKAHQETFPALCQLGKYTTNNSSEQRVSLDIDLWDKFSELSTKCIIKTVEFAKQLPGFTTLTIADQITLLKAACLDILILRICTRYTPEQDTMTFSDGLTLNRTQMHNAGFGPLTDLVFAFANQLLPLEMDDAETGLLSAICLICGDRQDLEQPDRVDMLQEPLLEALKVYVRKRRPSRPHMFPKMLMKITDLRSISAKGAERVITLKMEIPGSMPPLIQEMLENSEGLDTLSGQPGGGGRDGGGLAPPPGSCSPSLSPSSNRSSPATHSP
structure (smiles),measurement,setting,value
CCN(CC)c1ccc(C(=O)c2ccccc2C(=O)O)c(O)c1,outcome,[1],inactive
same,outcome,[2],inactive
same,outcome,[3],inactive
same,outcome,[4],inactive
same,AC50,[5],30 µM (active)
same,AC50,[6],0.611 µM (active)
COc1c2ccoc2cc2oc(=O)ccc12,outcome,[1],inactive
same,outcome,[2],inactive
same,outcome,[7],inactive
same,outcome,[4],inactive
same,outcome,[8],inactive
same,outcome,[9],inactive
same,outcome,[5],inactive
same,AC50,[6],36.6 µM (active)
CC(=O)Nc1ccc2c(c1)Cc1cc(NC(C)=O)ccc1-2,outcome,[1],inactive
same,outcome,[2],inactive
same,outcome,[7],inactive
same,outcome,[4],inactive
same,outcome,[8],inactive
same,outcome,[10],inactive
CC1(C)S[C@@H]2[C@H](NC(=O)COc3ccccc3)C(=O)N2[C@H]1C(=O)O,outcome,[1],inactive
same,outcome,[2],inactive
same,outcome,[3],inactive
same,outcome,[4],inactive
same,outcome,[8],inactive
same,outcome,[10],inactive
C[Si](C)(C)O[Si](O)(O)O,outcome,[1],inactive
same,outcome,[2],inactive
same,outcome,[7],inactive
same,outcome,[4],inactive
same,outcome,[9],inactive
same,outcome,[10],inactive
same,outcome,[11],inactive
same,outcome,[6],inactive
same,outcome,[12],inactive
CC(C)(C)c1ccc(N)cc1,outcome,[1],inactive
same,outcome,[2],inactive
same,outcome,[7],inactive
same,outcome,[4],inactive
same,outcome,[5],inactive
same,outcome,[6],inactive
same,outcome,[13],inactive
C=CC(C)(C)C,outcome,[1],inactive
same,outcome,[2],inactive
same,outcome,[7],inactive
same,outcome,[4],inactive
same,outcome,[8],inactive
same,outcome,[10],inactive
same,outcome,[5],inactive
same,outcome,[6],inactive
O=C1CCCCCN1SSN1CCCCCC1=O,AC50,[1],153 µM (active)
same,outcome,[2],inactive
same,AC50,[7],42.9 µM (active)
same,outcome,[8],inactive
same,outcome,[5],inactive
Nc1ccc2cc3ccccc3cc2c1,outcome,[1],inactive
same,outcome,[2],inactive
same,AC50,[7],47 µM (active)
same,outcome,[4],inactive
same,outcome,[9],inactive
same,outcome,[10],inactive
same,outcome,[11],inactive
same,AC50,[5],26.8 µM (active)
same,outcome,[6],inactive
same,outcome,[12],inactive
same,outcome,[13],inactive
Cc1c(C)c([N+](=O)[O-])c(C(C)(C)C)c([N+](=O)[O-])c1C,outcome,[1],inactive
same,outcome,[2],inactive
same,outcome,[7],inactive
same,outcome,[4],inactive
same,outcome,[8],inactive
same,outcome,[11],inactive
same,outcome,[14],inactive
same,outcome,[5],inactive
same,AC50,[6],2 µM (active)
same,outcome,[12],inactive
CC1=CC[C@H](C(C)C)C=C1,outcome,[1],inactive
same,outcome,[2],inactive
same,AC50,[7],27.7 µM (active)
same,outcome,[4],inactive
same,outcome,[8],inactive
same,AC50,[5],27.9 µM (active)
same,AC50,[6],0.822 µM (active)
COc1ccc([C@@H]2CC(=O)c3c(O)cc(O[C@@H]4O[C@H](CO[C@@H]5O[C@@H](C)[C@H](O)[C@@H](O)[C@H]5O)[C@@H](O)[C@H](O)[C@H]4O)cc3O2)cc1OC,outcome,[1],inactive
same,outcome,[2],inactive
same,outcome,[7],inactive
same,outcome,[4],inactive
same,outcome,[8],inactive
same,outcome,[5],inactive
same,outcome,[6],inactive
same,outcome,[12],inactive
CCN(CCC#N)c1ccc(N=Nc2c(Cl)cc([N+](=O)[O-])cc2Cl)cc1,outcome,[1],inactive
same,outcome,[2],inactive
same,outcome,[7],inactive
same,outcome,[4],inactive
same,outcome,[8],inactive
same,outcome,[10],inactive
same,AC50,[5],16.3 µM (active)
same,AC50,[6],1.05 µM (active)
same,outcome,[12],inactive
CCOC(=O)c1ccc(N(C)C)cc1,outcome,[1],inactive
same,outcome,[2],inactive
same,outcome,[7],inactive
same,outcome,[4],inactive
same,outcome,[9],inactive
same,outcome,[5],inactive
same,AC50,[6],27.5 µM (active)
O=C1Nc2ccccc2C1(c1ccc(O)cc1)c1ccc(O)cc1,outcome,[1],inactive
same,outcome,[2],inactive
same,AC50,[7],178 µM (active)
same,AC50,[4],22.4 µM (active)
same,outcome,[10],inactive
same,outcome,[5],inactive
same,outcome,[6],inactive
